# IDE cell activ: IDE (human) activation, cell-based | P14735 | HEK cells, FAbeta-B cleavage, fluorescence polarization; 0% vehicle, 100% cell-free pure enzyme wells | activation, % at 5.96 µM | hit rate 0.073% among 340,000;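 active = activation above the mean of all tested compounds plus 3 SD, set per screening campaign, cut at about 17% in these data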
# Target sequence (P14735 whole entry, looked up): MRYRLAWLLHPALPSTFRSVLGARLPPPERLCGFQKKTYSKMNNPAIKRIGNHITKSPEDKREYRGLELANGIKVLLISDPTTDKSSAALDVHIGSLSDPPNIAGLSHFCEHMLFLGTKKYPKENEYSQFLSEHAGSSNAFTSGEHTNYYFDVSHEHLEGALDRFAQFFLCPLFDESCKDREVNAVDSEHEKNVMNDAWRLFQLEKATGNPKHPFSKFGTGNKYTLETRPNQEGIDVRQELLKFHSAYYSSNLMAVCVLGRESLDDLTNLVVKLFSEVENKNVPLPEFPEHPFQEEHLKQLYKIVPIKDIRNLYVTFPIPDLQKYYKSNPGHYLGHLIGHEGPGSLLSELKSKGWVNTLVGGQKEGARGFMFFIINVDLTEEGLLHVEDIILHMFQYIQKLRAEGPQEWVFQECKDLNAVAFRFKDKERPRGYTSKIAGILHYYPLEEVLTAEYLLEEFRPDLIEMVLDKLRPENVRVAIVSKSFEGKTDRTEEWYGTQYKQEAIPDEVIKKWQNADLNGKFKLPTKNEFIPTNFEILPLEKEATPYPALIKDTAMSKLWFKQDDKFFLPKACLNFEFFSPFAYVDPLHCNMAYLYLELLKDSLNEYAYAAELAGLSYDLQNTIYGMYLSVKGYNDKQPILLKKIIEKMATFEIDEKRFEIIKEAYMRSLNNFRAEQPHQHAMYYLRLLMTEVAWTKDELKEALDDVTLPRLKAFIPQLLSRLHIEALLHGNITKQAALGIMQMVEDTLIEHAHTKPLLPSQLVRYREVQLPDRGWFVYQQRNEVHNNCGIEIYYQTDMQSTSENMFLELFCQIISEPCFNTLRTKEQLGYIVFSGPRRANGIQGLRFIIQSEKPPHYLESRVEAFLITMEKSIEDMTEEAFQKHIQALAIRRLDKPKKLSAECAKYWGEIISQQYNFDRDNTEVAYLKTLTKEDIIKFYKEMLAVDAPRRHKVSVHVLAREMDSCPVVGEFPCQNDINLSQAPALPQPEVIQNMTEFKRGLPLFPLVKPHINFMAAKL
# TPT1 inhibitor: blocks Candida albicans tRNA 2'-phosphotransferase; recombinant caTPT1, FP RNA substrate dephosphorylation; inhibition, % at 5 µM; hit rate 0.81% among 300,000; AID 1962;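 active = inhibition above the mean of all tested compounds plus 3 SD, set per screening campaign, cut at about 24% in these data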
# IDE cell inh: inhibits human insulin-degrading enzyme in HEK cells | P14735 | FAbetaB cleavage, fluorescence polarization | inhibition, % at 5.59 µM | hit rate 0.41% among 320,000 | AID 434962;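 active = percent inhibition above the average of all tested compounds plus 3 SD, set per screening campaign, cut at about 16% in these data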;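 also: IDE supplied by intact live HEK cells; FP after avidin binding of uncleaved biotin substrate so inhibition keeps polarization high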
# CRFR2-BP antag: blocks CRF-induced signaling of the CRF-BP/CRF-R2 complex | HEK293 CRF-R2/CRF-BP, CRF-induced calcium fluorescence | inhibition, % at 11.8 µM | hit rate 0.59% among 350,000;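 active = inhibition of the ligand-induced calcium signal above about 50% at the single tested concentration, limit read from the data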
# Myeloid diff 2: compounds promoting myeloid differentiation; ER-HoxA9 myeloid progenitors, lysozyme-GFP differentiation, flow cytometry; calls only at 10 µM; hit rate 1% among 360,000; AID 624256;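 active = normalized GFP-positive differentiation at or above the plate's own cutoff, the solvent-only control mean plus 3 SD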;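 also: cells exposed to compound for four days before flow analysis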
# CRFR2-BP ag: CRF-BP/CRF-R2 complex agonism. HEK293 CRF-R2/CRF-BP, calcium dye fluorescence (FLIPR); percent of saturating CRF peptide response. activation, % at 13.2 µM. hit rate 0.46% among 350,000. AID 588473;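 active = activation of at least 50%, plus an integration ratio under a set limit after plate pattern correction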
# Myeloid diff: promotes myeloid progenitor differentiation; shares compounds with Myeloid diff 2; ER-HoxA9 myeloid progenitors, GFP/Mac1 double-positive flow; calls only; hit rate 2% among 2,300;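 active = share of green or green-and-red cells above 9 and 9% in run 1 or 4 and 3% in run 2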
# GFP autofluor: flagged as fluorescent in myeloid differentiation counter-screen | ER-HoxA9 myeloid progenitors, no estrogen, GFP autofluorescence flow cytometry; vehicle wells 0%, positive control 100% | hit rate 7.4% among 2,300 | fluorescence response, % (no concentration beside the values) | AID 651707 | shares compounds with Myeloid diff 2;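 active = over 5% cells positive for green fluorescent reporter, or over 2% positive for both it and APC stain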
# A number is an active result; . = inactive; / = not tested or not shown; + = active, no number. Hits are enriched below; roughly 2.6% of the tested compounds scored in any of these assays.
SMILES,IDE cell activ,TPT1 inhibitor,IDE cell inh,CRFR2-BP antag,Myeloid diff 2,CRFR2-BP ag,Myeloid diff,GFP autofluor
c1ccc(Cn2ncc3c(N4CCCCC4)ncnc32)cc1,.,.,.,.,.,.,/,/
C=CCn1c(C)cc(-c2csc(NCC)n2)c1C,.,.,.,.,+,.,.,.
O=C(/C=C/c1ccccc1)c1ccc2c(c1)OCO2,.,.,.,.,.,.,/,/
Cc1ccccc1NC(=O)c1cc[n+]([O-])cc1,.,.,.,.,.,.,/,/
Cc1ccc(-n2nnnc2C(=Cc2ccc(N(C)C)cc2)c2nnnn2-c2ccc(C)cc2)cc1,.,.,.,.,+,.,.,.
Cc1cc(OCC(=O)NC(C)c2ccccc2)ccc1[N+](=O)[O-] (stereo not given),.,.,.,.,.,.,/,/
O=C(Nc1nccs1)c1ccc(N2C(=O)[C@@H]3[C@H](C2=O)[C@H]2C=C[C@@H]3C2)cc1,.,.,.,.,.,.,/,/
C=CCn1c(C)cc(-c2csc(N)n2)c1C,.,.,.,.,.,.,/,/
Cc1c(C(=O)Nc2ccc(S(N)(=O)=O)cc2)oc2ccc(Cl)cc12,.,.,.,.,.,.,/,/
CN1CCCCC1(C)C(=O)NCc1ccc(C(C)(C)C)cc1 (stereo not given),/,/,/,/,.,/,/,/
Cc1ccc(OCc2ccc(C(=O)NN)o2)c([N+](=O)[O-])c1,.,.,.,.,.,.,/,/
Cc1c(N/N=C(\C#N)C(=O)c2ccccc2)c(=O)n(-c2ccccc2)n1C,.,/,/,.,.,.,.,6.9
Cc1ccc(S(=O)(=O)/N=C(\N)Nc2nc(C)c3cc(C)c(C)cc3n2)cc1,.,.,.,.,.,.,.,.
CNc1ccccc1C(C)(C)c1cc(-c2cccc(Br)c2)no1,.,.,.,.,+,.,.,80.6
CC1CCCCC1NC(=O)COC(=O)COc1ccccc1F (stereo not given),.,/,.,.,.,.,/,/
CC(C)(C)Cc1nc(-c2ccc(Cl)cc2)no1,.,.,.,.,.,.,/,/
CCOc1ccccc1CN1CCN(Cc2csc(C(C)=O)c2)CC1CCO (stereo not given),.,.,.,.,.,.,/,/
O=C(CSc1ccc(-c2cccnc2)nn1)Nc1ccc(Br)cc1,.,.,.,.,.,.,.,.
COc1ccc(C(=O)NCCCc2nc3ccccc3n2Cc2ccccc2C)cc1OC,.,.,.,.,+,.,.,.
CN(C(=O)c1cc2sccc2n1C)C1CCCCC1,.,.,.,.,+,.,.,.
O=C(/C=C/c1ccccc1Cl)Nc1ccncc1,.,.,.,.,+,.,.,.
OC(Cc1ccccc1Br)c1ncc(-c2cccc(C(F)(F)F)c2)[nH]1 (stereo not given),/,/,/,/,.,/,/,/
COc1ccc(Cc2noc(CN3CCCN(C4Cc5ccccc5C4)CC3)n2)cc1OC,.,.,.,.,.,.,/,/
Cc1cc(=O)n(CNC(=O)c2ccccc2)c(=S)[nH]1,.,.,.,.,.,.,.,.
O=C(COC(=O)c1cnccn1)c1ccc2ccccc2c1,.,.,.,.,.,.,.,.
SMILES,IDE cell activ,TPT1 inhibitor,IDE cell inh,CRFR2-BP antag,Myeloid diff 2,CRFR2-BP ag,Myeloid diff,GFP autofluor
COc1ccccc1NS(=O)(=O)c1ccccc1C#N,.,.,.,.,.,.,.,.
O=[N+]([O-])CC(c1ccccc1)c1c[nH]c2ccccc12 (stereo not given),/,.,.,.,+,.,.,.
COC(=O)c1ccc(/C=C2\SC(=S)N(CCCC(=O)N3CCOCC3)C2=O)cc1,.,/,/,.,.,.,/,/
CCOc1ccc2[nH]c(C)cc(=O)c2c1,.,.,.,.,.,.,/,/
COc1ccc(OCc2nnc(SCC(=O)c3ccccc3)o2)cc1,.,.,.,.,.,.,/,/
CCc1c(C)nc(N2CCN(c3ccc(OC)cc3)CC2)[nH]c1=O,.,.,.,.,.,.,/,/
O=[N+]([O-])c1cccc(/C(=N/N=C/c2ccccc2Br)C23CN4CN(CN(C4)C2)C3)c1,.,.,.,.,+,.,.,.
O=C(COc1ccccc1Cl)Nc1ccc(NC(=O)c2ccco2)cc1,.,.,.,.,.,.,/,/
CC(C)C1O/C(=N/C(=O)Nc2ccc(Cl)c(Cl)c2)NC1=O (stereo not given),.,.,.,.,.,.,.,.
CCc1nc2ccc(C)cc2c(C(=O)NC2CCCCC2C)c1C (stereo not given),.,.,.,.,.,.,/,/
CCNc1c(NS(=O)(=O)c2ccc(F)c(Cl)c2)c(=O)oc2ccccc12,.,.,.,.,.,.,/,/
CCOC(=O)COc1nc(-c2ccco2)cc(-c2ccco2)c1C#N,/,.,.,.,.,.,/,/
C[C@@]12C(=O)N(c3cccc(Cl)c3)C(=O)N1[C@H](c1ccc(Cl)cc1)[C@@H]1C(=O)N(C3CCCCC3)C(=O)[C@@H]12,.,.,.,.,+,.,.,.
CC(NC(=O)c1ccc(N(C)C)cc1)C1CC2CCC1C2 (stereo not given),.,/,/,.,.,.,/,/
Cc1ccc(C)c(S(=O)(=O)N2CCN(C(=O)CCC(=O)c3cc(C)sc3C)CC2)c1,.,.,.,.,+,.,.,.
COc1ccc(OC)c(N(CC(=O)O)S(=O)(=O)c2ccc(OC)c(OC)c2)c1,.,.,.,.,+,.,.,.
C/C(=N\N=C(/N)SC1CC(=O)N(c2cccc(Cl)c2)C1=O)c1cccs1 (stereo not given),.,.,.,.,.,.,/,/
O=C(c1ccccc1)N1CCOC(O)(c2ccccc2)C1c1ccccc1 (stereo not given),.,/,/,.,.,.,/,/
c1ccc(Cn2c(CSc3nnnn3-c3ccccc3)nc3ccccc32)cc1,.,.,.,.,.,.,.,.
O=C(NC(=S)NCCN1CCOCC1)c1cccc(Cl)c1,.,.,.,.,.,.,.,.
Nc1cc(N)nc(SCC(=O)NC2CCCCCCC2)n1,.,/,/,.,.,.,/,/
CCN(CCNC(=O)C1CCCN(c2ncnc3c2nc2n3CCCCC2)C1)Cc1ccccc1 (stereo not given),.,.,.,.,.,.,/,/
O=C(OCC(=O)N1CCCC1=O)c1ccc(O)cc1O,.,.,.,.,.,.,/,/
COc1cccc(-c2csc(NC(=O)Oc3ccccc3)n2)c1,.,.,.,.,.,.,.,.
CC(=O)c1c(C)[nH]c(C(=O)NNC(=O)COc2cc(C)ccc2C(C)C)c1C,.,/,.,.,.,.,.,.
O=C1Nc2ccccc2N(O)N1c1cc(-c2ccccc2Cl)no1,.,.,.,.,.,.,/,/
